HEK293 tox = Cytotoxic Profiling in HEK 293 Cell Line of Diverse Libraries Using Quantitative High-Throughput Screening. HEK 293 viability, ATP luminescence (CellTiter-Glo), 48-72 h. 94,000 tested, 6.6% active. Potency, µM (series often up to 115 µM), inactives show top-dose activity change, negative = cytotoxicity, usual class: inhibitors. AID 1345083, 2018; also: nearly all actives have a fitted effect of over 60% in size
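HEK 293 cells seeded at 250 cells/well were exposed to compound for 48 or 72 hr at 37 degree Celsius. Viability taken as ATP content by CellTiter-Glo luminescence.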
GPT2 inhibitor = Primary qHTS assay for inhibitors of Glutamate pyruvate transaminase 2 (GPT2). Alanine aminotransferase 2 (Homo sapiens), Q8TD30. Recombinant GPT2, coupled pyruvate oxidase/HRP Amplex Red fluorescence. Potency, µM (top dose mostly 57.7 µM), without a hit: top-dose activity change, negative = inhibition, usual class: inhibitors. 100,000 tested, 0.25% active. AID 1671188, 2021; also: nearly all actives have a fitted effect of over 60% in size
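Fluorescence read-out: pyruvate from GPT2 turnover coupled to pyruvate oxidase, HRP and Amplex Red (0.2mM ThPP, 0.2U/mL PO and HRP, 50uM Amplex final). Substrates 250uM a-KG, 2mM L-alanine; enzyme 10ng/uL; 30 min RT.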
NPR1 antag = Natriuretic polypeptide receptor (hNpr1) antagonism - Primary qHTS. Atrial natriuretic peptide receptor 1 (Homo sapiens), P16066. HEK293 hNpr1 GloSensor cGMP, ANP-stimulated luminescence. Potency, µM (series often up to 46.3 µM), without a hit: top-dose activity change, negative = inhibition, usual class: inhibitors. 76,000 tested, 1.6% active. AID 1347048, 2019; calls by dose curve; also: nearly all actives have a fitted effect of over 60% in size
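HEK293 cells stably expressing human Npr1 and cGMP GloSensor pGS-40F, loaded 2 h with 2% GloSensor reagent, given compound 30 min at room temperature. Luminescence read before and 20 min after 0.1 nM hNppA.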
3T3 cytotox = Cytotoxic Profiling in NIH 3T3 Cell Line of Diverse Libraries Using Quantitative High-Throughput Screening. NIH 3T3 viability, CellTiter-Glo ATP luminescence, 48-72 h. Potency, µM (titrated, usually from 96.7 µM), for inactives: at the highest dose activity change, negative = cytotoxicity, most hits filed as inhibitors. 94,000 tested, 4.3% active; also: nearly all actives have a fitted effect of over 55% in size
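Cytotoxicity was measured by CellTiter-Glo ATP luminescence after 48 or 72 h compound exposure at 37 °C. Mouse NIH 3T3 fibroblasts were seeded at 400 cells/well and dosed by 23 nL pin transfer.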
FLuc inh = Firefly luciferase inhibition profiling of diverse chemical library using quantitative high-throughput screening. purified P. pyralis luciferase, luminescence, biochemical. Luciferin 4-monooxygenase (Photinus pyralis), P08659. Potency, µM (highest dose often 115 µM), usual class: inhibitors. 76,000 tested, 2.5% active; also: nearly all actives have a fitted effect of over 65% in size
Target sequence (P08659 whole entry, looked up): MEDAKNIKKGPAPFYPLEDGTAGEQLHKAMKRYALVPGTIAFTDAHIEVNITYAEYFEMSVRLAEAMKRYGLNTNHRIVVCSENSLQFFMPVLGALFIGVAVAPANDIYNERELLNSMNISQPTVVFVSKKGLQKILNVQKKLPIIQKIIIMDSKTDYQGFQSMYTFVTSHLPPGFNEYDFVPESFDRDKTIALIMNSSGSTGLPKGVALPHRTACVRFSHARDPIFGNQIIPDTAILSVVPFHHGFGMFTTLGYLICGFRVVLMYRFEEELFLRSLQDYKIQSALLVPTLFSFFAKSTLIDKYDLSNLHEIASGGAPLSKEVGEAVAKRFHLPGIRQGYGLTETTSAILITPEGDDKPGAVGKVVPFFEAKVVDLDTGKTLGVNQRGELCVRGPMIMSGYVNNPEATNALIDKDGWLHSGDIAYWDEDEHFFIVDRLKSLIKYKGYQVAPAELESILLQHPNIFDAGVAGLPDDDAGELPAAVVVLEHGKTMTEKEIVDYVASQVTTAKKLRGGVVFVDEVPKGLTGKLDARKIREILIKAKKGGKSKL
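Inhibitors were tested against purified firefly luciferase in a biochemical, low-substrate format (both substrates at 10uM) and luminescence measured with a CCD imager.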
* marks the source's active call; other numbers are inactive results; i = inactive; ? = inconclusive; · = not tested or not shown; ! = a repeat was not active; [ ] = remark or other dose. Rows were chosen to be rich in hits. Some 10% of all compounds tested hit in one or more screens of this group. Unless noted, calls follow the shape of the dose curve; as a rule, active = well fitted curve in the direction sought with a large enough effect; inconclusive = small, poorly fitted or top-dose-only effect, or another doubt; inactive = no such curve, though single readings can be large; an effect the other way counts as inactive or inconclusive. % is scaled to controls: 0 for no effect and ±100 for the full control effect; potency is read from the fitted curve at half-maximal effect.

SMILES	HEK293 tox	GPT2 inhibitor	NPR1 antag	3T3 cytotox	FLuc inh
Cc1cc(OCCN(C)C)c(C)c2c1CC[C@@H]([C@H](C)C(=O)NCc1cccs1)C2	56µM*	i	5%[70.6 µM]	63µM*	i
CC(C)C[C@@H]1N[C@H](C(=O)NC(C)C)Cc2cn(Cc3ccncc3)c3cccc1c23	?	-4%[88.5 µM]	?	32µM*	i
COC(=O)CNC(=O)c1cc(-c2ccc(Cl)nc2)nc2c1cnn2C	-4%	i	·	32µM*	·
O=C(N[C@H]1CCN2C(=O)c3cc(-c4cccc(C(F)(F)F)c4)ccc3NC(=O)[C@H]12)c1cnccn1	45µM*	4%	-1%	79µM*	i
COc1ccnc2[nH]cc(C(=O)C(=O)N3CCN(C(=O)c4ccccc4)CC3C)c12 (centres undefined)	·	i	·	·	·
Cc1ccc(NC(=O)c2nc3sccn3c2-c2cccc(C#N)c2)cc1	-27%	i	·	-14%	·
COCCN[C@@H]1C[C@@H]2c3[nH]c4ccccc4c3C[C@@H](C(=O)OC)N2[C@H](c2ccc(Cl)c(F)c2)C1	?	i	?	14µM*	i
O=C(Cc1c[nH]c2ncc(-c3cccc(Cl)c3)cc12)NCc1cccnc1	79µM*	0%[88.5 µM]	35µM*	?	?
COc1cccc(-c2ccc(CN3CCCC(NC(=O)Cc4ccccn4)C3)cc2)c1 (centres undefined)	40µM*	i	·	?	·
O=C(N1CCOc2ccc(CN3CCc4ccccc4C3)cc2C1)C1(c2ccccc2)CC1	45µM*	3%	?	?	i
Cc1ccccc1Cn1cc(-c2ccncc2)cc1C(=O)NC1CC1	?	-1%	1%	?	i
COc1ccc(-c2nnc3ccc(N4CCCC4)nn23)nc1	-18%[172 µM]	4%[88.5 µM]	3%[70.6 µM]	32µM*	i
CNC(=O)CCn1ncc2cc(OCc3ccccc3-c3cccnc3)ccc21	?	-25%[88.5 µM]	-12%[70.6 µM]	?	i
Cc1ccc(C(=O)N2CCC(C(=O)N3CCC(N4CCCC4=O)CC3)CC2)cc1	-8%	-9%	·	-24%	·
CC1=C[C@@H](CNC(=O)c2ccccc2)[C@H](C(C)C)C[C@H]1Cc1nc2ccncc2[nH]1	79µM*	i	?	?	i
COc1ccc(CC(=O)N2CCCC(C(=O)N3CCC(c4nc5ncccc5[nH]4)CC3)C2)cc1 (centres undefined)	-11%	i	·	-19%	·
COc1cc(CNC(=O)CCC2CCN(C(=O)c3ccccc3F)CC2)cc(OC)c1	4%	-7%	0%	-8%	i
O=C(C1CCC1)N1CCCCCC1c1nnc(-c2ccccc2)o1 (centres undefined)	?	i	2%	?	i
COc1cncc(-c2nc(-c3c(C)noc3C)cc3c2cc(C)n3CCN(C)C)c1	89µM*	i	-6%[70.6 µM]	22µM*	i
COc1ccc(CNC(=O)c2nc3cccnc3n(Cc3ccc(OC)cc3)c2=O)cc1	79µM*!	-7%	·	?	·
c1ccc2ncc(CN3CC[C@H](c4nc5ccccc5[nH]4)C3)cc2c1	71µM*	-4%[88.5 µM]	-16%[70.6 µM]	?	i
O=C(Nc1ccccc1)NC1CCN(Cc2ccc(-c3ccsc3)cc2)C1 (centres undefined)	?	i	·	?	·
O=C(NCc1cccs1)c1ccc2nnc(Cc3ccc(Cl)cc3)n2c1	45µM*	-6%	·	?	·
COc1ccccc1CC(=O)N1CCN(c2cc(-c3cccs3)[nH]n2)CC1	40µM*	3%	?	?	i
CCOc1ccc(CN2CC[C@@](C)(O)[C@H](N3CCCC3)C2)cc1	-10%	i	0%	?	i
COc1ccccc1-c1ccc(C(=O)N2CCC(NC(=O)NC3CCCC3)CC2)cc1	?	-6%	·	?	·
O=C1N(CC2CC2)CCOC12CCN([S+](=O)([O-])c1ccccc1)CC2	-17%[172 µM]	-11%[88.5 µM]	-2%[70.6 µM]	?	i
